Drawing on PubChem BioAssay AID504715 (Sanford-Burnham Center for Chemical Genomics, 2011), this text covers inhibition for five molecules.

Usually inhibition stands for the change of the read-out against control, counted positive when it falls.

This is one part of the list. A number with no mark means an inactive call.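 The calls were made as follows: active = compounds giving 40% or more inhibition at 20 µM in any one of the three replicates; inactive = the rest.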

In this test the target is Uracil-DNA glycosylase (Escherichia coli (strain K12)) (UniProt P12295). Nature of the test: E. coli UDG inhibitors, confirmation, counter-screen for APOBEC3G inhibitor project, biochemical, single concentration, fluorescence, FAM/TAMRA oligo (AID 504715).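 Also: plate controls were DMSO wells with UDG and oligo for no effect and DMSO wells lacking both for full effect; inhibitors lower the FAM signal released by uracil excision and alkaline cleavage.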 Particulars: UDG counterscreen, at 20 µM, stronger effect = higher value.
Uracil-DNA glycosylase (Escherichia coli (strain K12)), sequence (P12295 whole entry, looked up): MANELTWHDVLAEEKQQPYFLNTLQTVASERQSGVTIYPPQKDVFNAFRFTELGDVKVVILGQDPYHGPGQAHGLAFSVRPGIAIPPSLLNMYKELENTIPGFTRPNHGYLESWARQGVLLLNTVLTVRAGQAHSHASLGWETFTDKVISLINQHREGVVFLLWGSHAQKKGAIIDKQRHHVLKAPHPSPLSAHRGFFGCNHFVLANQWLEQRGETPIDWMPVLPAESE
`COc1cccc(C(=O)CC(=O)C(=O)Nc2ccc([N+](=O)[O-])cc2C)c1`: the inhibition was 3.46%. As to `Cc1n[nH]c(=S)n1/N=C/c1ccc(Br)o1`, the inhibition was -0.61%. On to `COc1ccc(N2C(=O)CC(Sc3n[nH]c(-c4ccc(C)cc4)n3)C2=O)cc1` (stereo not given), for which the inhibition was -1.53%. The same measure for `S=c1[nH]nc(Nc2ccccc2)s1`: 6.03%; for `COCc1c(N)c(C)nc(Cl)c1C#N`: -3.83%.
